The text below walks through data of PubChem BioAssay (EPA / NIEHS).

By AC50 is commonly meant the concentration giving half of the maximal activity seen.

Inconclusive results are not listed. The source made the active and inactive calls. The calls were made as follows: active = hit-call score of the fitted dose curve at least 0.9, where 1 is the maximum; inconclusive = response in the unintended direction; inactive = score below 0.9.

Bile acid receptor (Homo sapiens), sequence (Q96RI1 whole entry, looked up, the tested form may be a part): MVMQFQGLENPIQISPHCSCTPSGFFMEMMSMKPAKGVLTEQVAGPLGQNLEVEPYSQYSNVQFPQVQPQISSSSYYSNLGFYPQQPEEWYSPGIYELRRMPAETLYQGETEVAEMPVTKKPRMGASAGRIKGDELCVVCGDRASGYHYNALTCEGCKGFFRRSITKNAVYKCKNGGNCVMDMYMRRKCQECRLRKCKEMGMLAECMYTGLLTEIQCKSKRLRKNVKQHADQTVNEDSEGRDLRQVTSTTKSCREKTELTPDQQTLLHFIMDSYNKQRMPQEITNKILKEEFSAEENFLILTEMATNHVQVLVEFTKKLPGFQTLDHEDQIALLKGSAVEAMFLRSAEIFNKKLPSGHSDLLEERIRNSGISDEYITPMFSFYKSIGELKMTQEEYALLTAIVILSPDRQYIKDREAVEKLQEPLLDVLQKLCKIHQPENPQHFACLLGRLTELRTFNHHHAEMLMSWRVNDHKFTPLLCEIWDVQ

For this test, the target named is Bile acid receptor (Homo sapiens) (UniProt Q96RI1). Description: OT_FXR_FXRSRC1_0480: Odyssey Thera (OT) 8-hour HEK293T Protein-Complementation Assay for Farnesoid X receptor/SRC-1 Co-activator (AID 2283383). The method, then:
OT_FXR_FXRSRC1_0480 is a cell-based assay that uses HEK293T, a human kidney cell line, with measurements taken at 8 hours after chemical dosing in a 384-well plate.OT_FXR_FXRSRC1_0480 is one of one assay component(s) measured or calculated from the OT_FXR_FXRSRC1_0480 assay. It is designed to make measurements of protein fragment complementation, a form of binding reporter, as detected with fluorescence intensity signals by Protein-fragment Complementation technology.Data from the assay component OT_FXR_FXRSRC1_0480 was analyzed into 1 assay endpoint. This assay endpoint, OT_FXR_FXRSRC1_0480, was analyzed in the positive analysis fitting direction relative to DMSO as the negative control and baseline of activity. Using a type of binding reporter, measures of receptor for gain-of-signal activity can be used to understand the binding at the pathway-level as they relate to the gene NR1H4. Furthermore, this assay endpoint can be referred to as a primary readout, because the performed assay has only produced 1 assay endpoint. To generalize the intended target to other relatable targets, this assay endpoint is annotated to the nuclear receptor intended target family, where the subfamily is non-steroidal.
Protein-fragment complementation assay, or PCA, is a method for the identification and quantification of protein-protein interactions. In the PCA, the proteins of interest ("bait" and "prey") are each covalently linked to fragments of a third protein (e.g. DHFR, which acts as a "reporter"). Interaction between the bait and the prey proteins brings the fragments of the reporter protein in close proximity to allow them to form a functional reporter protein whose activity can be measured.
With `CCNC(=O)NC(=O)C(C#N)=NOC`, the molecule was called inactive.

Take `CCCCC(O)(Cn1cncn1)c1ccc(Cl)cc1Cl` (stereo unspecified): the molecule was classed as inactive.

On to `COC(=O)NC(=S)Nc1ccccc1NC(=S)NC(=O)OC`, for which the outcome was inactive. Still for that read-out and setting: next, `O=P(O)(O)CCCl`: “inactive”. In the case of `CC(C)=CC1C(C(=O)OCc2coc(Cc3ccccc3)c2)C1(C)C` (stereo unspecified), the AC50 was 39.6 µM (active). `COc1cc(OC)nc(NC(=O)NS(=O)(=O)c2ncccc2OCC(F)(F)F)n1`: the molecule was classed as inactive. Same read-out and setting: next, `O=C(O)c1c(Cl)ccc2cc(Cl)cnc12`: “inactive”. Still for that read-out and setting: next, `CCC(C)n1c(=O)[nH]c(C)c(Br)c1=O` (stereo unspecified): “inactive”.

As for `COCC(=O)N(c1c(C)cccc1C)C(C)C(=O)OC` (stereo unspecified), the result was inactive. As to `Cc1c(COC(=O)[C@@H]2[C@H](/C=C(\Cl)C(F)(F)F)C2(C)C)cccc1-c1ccccc1`, the molecule was called inactive.

Turning to `COCC(C)N(C(=O)CCl)c1c(C)csc1C` (stereo unspecified), the molecule was called inactive. Turning to `CCN(CC)C(=O)C(C)Oc1cccc2ccccc12` (stereo unspecified), the AC50 is 32.6 µM (active). On to `COc1ccc(-c2ccccc2)cc1NNC(=O)OC(C)C`, for which the outcome was inactive. On the same count and under the same terms, then `Clc1cccc(C(Cl)(Cl)Cl)n1`, with “inactive”. Consider `CO/N=C(/C1=NOCCO1)c1ccccc1Oc1ncnc(Oc2ccccc2Cl)c1F`, for which the AC50 was 12.4 µM (active). The same measure, in the same setting: then `CCCCOCN(C(=O)CCl)c1c(CC)cccc1CC`, with 50 µM (active). Still for that read-out and setting: then `CC1(C)C(C(=O)OC(C#N)c2cccc(Oc3ccccc3)c2)C1(C)C` (stereo unspecified), with 2.05 µM (active). Still for that read-out and setting: then `COP(=S)(OC)Oc1ccc([N+](=O)[O-])c(C)c1`, with 21.3 µM (active). As for `CN=C=S`, the call was inactive. As to `CCOc1cc(C(C)(C)C)ccc1C1COC(c2c(F)cccc2F)=N1` (stereo unspecified), the AC50 is 1.27 µM (active). As to `CS(=O)(=O)c1ccc(C(=O)C2C(=O)CCCC2=O)c([N+](=O)[O-])c1`, the molecule was classed as inactive.
